In PubChem BioAssay AID1159580 (chemical genetic matrix, 2015):
Where “and” joins values, the source holds several entries; their conditions need not be identical. Equal entries are not always repeated. The campaign covered roughly 5,500 compounds. About 2,000 (36%) were called active. Not shown: some 18% with an inconclusive outcome. No stated cut-off is given here; in the data, active means normalized growth mostly below about 0.91 (no sharp cut-off); inconclusive means no clear call, values can overlap the other calls; inactive means mostly above about 0.92. The list shows a part of the results.

Test: chemical genetic growth profiling, strain panel (AID 1159580);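 further: tested at 20 µM; growth read once vehicle control cultures reached saturation at 30 °C; 1 = growth at the plate median or of vehicle wells; lower values mean less growth of the strain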
Settings: S. cerevisiae deletion strains, growth OD

Measured: normalized growth

COC[C@]12CN(C=O)C3[C@@H]4[C@H](OC)C1[C@]3(C1CC3(O)C(OC)C(O)C4(OC(C)=O)C1C3OC(=O)c1ccccc1)[C@@H](OC)C[C@H]2O (stereo not given in full)
inactive: locus YAL021C, strain ccr4, hits give low values 1.02 | locus YAL026C, strain drs2, hits give low values 1.01 | locus YAL030W, strain snc1, hits give low values 1.01 | locus YBL061C, strain skt5, hits give low values 1.01 | locus YBR009C, strain hhf1, hits give low values 1.01 | locus YBR021W, strain FUR4, hits give low values 0.995 | locus YBR023C, strain chs3, hits give low values 1.01 | locus YBR171W, strain sec66, hits give low values 1.03 | locus YBR229C, strain ROT2, hits give low values 1.01 | locus YBR231C, strain swc5, hits give low values 1.01 | locus YBR279W, strain paf1, hits give low values 1.01 | locus YCL011C, strain gbp2, hits give low values 1.01 | locus YCL016C, strain dcc1, hits give low values 1.01 | locus YCL029C, strain bik1, hits give low values 0.997 | locus YCL061C, strain MRC1, hits give low values 1.02 | locus YCL069W, strain vba3, hits give low values 1.01 | locus YCR088W, strain abp1, hits give low values 1.01 | locus YDL005C, strain med2, hits give low values 1.02 | locus YDL035C, strain GPR1, hits give low values 1.01 | locus YDL040C, strain nat1, hits give low values 1.01 | locus YDL074C, strain BRE1, hits give low values 1.03 | locus YDL101C, strain DUN1, hits give low values 1.02 | locus YDL185W, strain tfp1, hits give low values 1.01 | locus YDL192W, strain arf1, hits give low values 1 | locus YDR001C, strain nth1, hits give low values 1.01 | locus YDR069C, strain doa4, hits give low values 1.02 | locus YDR101C, strain arx1, hits give low values 0.99 | locus YDR137W, strain rgp1, hits give low values 1.01 | locus YDR159W, strain sac3, hits give low values 1.01 | locus YDR162C, strain NBP2, hits give low values 1.02 | locus YDR195W, strain ref2 1.01 | locus YDR297W, strain sur2, hits give low values 1 | locus YDR318W, strain mcm21, hits give low values 1.01 | locus YDR334W, strain swr1, hits give low values 1.01 | locus YDR335W, strain msn5, hits give low values 0.998 | locus YDR388W, hits give low values 0.998 | locus YDR392W, strain spt3, hits give low values 1.01 | locus YDR502C, strain sam2, hits give low values 1.02 | locus YEL003W, strain gim4, hits give low values 1.01 | locus YEL037C, strain rad23, hits give low values 1 | locus YEL061C, strain CIN8 (second series), hits give low values 1 | locus YEL061C, strain CIN8, hits give low values 1.01 | locus YER015W, strain faa2, hits give low values 1.01 | locus YER016W, strain bim1, hits give low values 1.03 | locus YER110C, hits give low values 1.01 | locus YER111C, strain swi4, hits give low values 1.01 | locus YER155C, strain BEM2 (second series), hits give low values 1.03 | locus YER155C, strain BEM2, hits give low values 0.995 | locus YER167W, strain BCK2, hits give low values 1.01 | locus YFR010W, strain ubp6, hits give low values 1.02 | locus YGL078C, strain dbp3, hits give low values 1.02 | locus YGL086W, strain mad1, hits give low values 1.01 | locus YGL167C, strain pmr1, hits give low values 1.02 | locus YGL173C, strain kem1, hits give low values 1.01 | locus YGL227W, strain vid30, hits give low values 1.01 | locus YGL240W, strain doc1, hits give low values 1.01 | locus YGL248W, strain PDE1, hits give low values 1.02 | locus YGL253W, strain hxk2, hits give low values 1.02 | locus YGR135W, strain pre9, hits give low values 1.02 | locus YGR252W, strain gcn5, hits give low values 1.02 | locus YHR013C, strain ard1, hits give low values 1.01 | locus YHR027C, strain rpn1, hits give low values 1.01 | locus YHR030C, strain SLT2, hits give low values 1 and 1.05 | locus YHR079C, strain IRE1 (second series), hits give low values 1.01 | locus YHR079C, strain IRE1, hits give low values 1.04 | locus YHR094C, strain hxt1, hits give low values 1.01 | locus YHR129C, strain ARP1, hits give low values 1 | locus YHR142W, strain chs7, hits give low values 0.999 | locus YHR200W, strain rpn10, hits give low values 1.01 | locus YIL066C, strain RNR3, hits give low values 1.01 | locus YIL073C, strain SPO22, hits give low values 1.04 | locus YIL125W, strain kgd1, hits give low values 0.999 | locus YIR030C, strain dcg1, hits give low values 1 | locus YJL092W, strain hpr5, hits give low values 1.01 | locus YJL095W, strain BCK1 (second series), hits give low values 1.02 | locus YJL095W, strain BCK1, hits give low values 1.04 and 1.02 | locus YJL115W, strain asf1, hits give low values 0.997 | locus YJL129C, strain trk1, hits give low values 1.02 | locus YJL134W, strain LCB3, hits give low values 1.01 | locus YJL154C, strain vps35, hits give low values 1.01 | locus YJL164C, strain tpk1, hits give low values 1.01 | locus YJL166W, strain qcr8, hits give low values 1.01 | locus YJL168C, strain set2, hits give low values 0.997 | locus YJL187C, strain SWE1 (second series), hits give low values 1.03 | locus YJL187C, strain SWE1, hits give low values 1.01
